This note sets out measurements from PubChem BioAssay (NCI).

What all share (assay): NCI-60 one-dose screen, 48 h (100 = growth as untreated, 0 = no growth, -100 = all killed)
Conditions in all cases: 10 µM

The subject of experiment [1] is DU-145 prostate.
In experiment [2] the test system is K-562 leukemia.
For experiment [3], the system named is MALME-3M melanoma.
In experiment [4] the test system is MDA-MB-231 breast.
The subject of experiment [5] is RXF 393 renal.
In experiment [6] the test system is SF-268 CNS.
In experiment [7] the test system is SF-295 CNS.
In experiment [8] the test system is SF-539 CNS.
Experiment [9] concerns UACC-257 melanoma.
For experiment [10], the system named is M14 melanoma.

This is part of a sample that, as a whole, favours compounds with a hit. Of some 83,000 tested, about 20% had one in any assay.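 Negative percent growth values reflect cell death: -40 means 40% of the cells present at the start died, and -100 means all died.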 Unmarked numbers belong to inactive results. Activity calls are given as the source filed them. How the source made its calls: active means growth percent below 10; inactive means the rest.

As for `CONC[C@]1(C)C=C2C(=O)[C@](C)(O)C3(CC3)C(C)=C2[C@H]1O`, the growth in experiment [1] is 2.57% (active); in experiment [2], 2.9% (active); in [3] it was -73.5% (active); in experiment [4], -33.5% (active); in experiment [5] it was -85.9% (active); in experiment [6] it was -4.06% (active). The growth in [7] was -9.33% (active); in experiment [8], -80.5% (active); in experiment [9], -27.2% (active); in [10] it was -13.5% (active).

Take `O=C1NC(=NC23CC4CC(CC(C4)C2)C3)N/C1=C\c1ccc2ncoc2c1`: the growth was 7.99% (active) in experiment [1]; 12.1% in experiment [2]; -24.3% (active) in experiment [3]; -1.98% (active) in [4]; -52.5% (active) in experiment [5]; 9.72% (active) in experiment [6]. In addition, the growth in experiment [7] was 11.2%; in [8], -49.2% (active); in experiment [9] it was 4.63% (active); in experiment [10], 29.4%.

As for `COc1cccc(-c2ccc(/C=N/NC(=O)c3[nH]c4ccc(Br)cc4c3-c3ccccc3)o2)c1`, the growth in [1] was 25.9%; in experiment [2] it was 3.8% (active); in [3], 47.5%; in experiment [4], 23.6%; in experiment [5] it was 26.1%; in experiment [6], 33.5%. In addition, the growth is -14.6% (active) in experiment [7], -67.7% (active) in [8], 36.9% in experiment [9] and 16.7% in experiment [10].

Take `O=C(N/N=C/c1ccc(B(O)O)o1)c1[nH]c2ccc(Br)cc2c1-c1ccccc1`: the growth was 40.9% in experiment [1]; 7.21% (active) in experiment [2]; 61.1% in experiment [3]; 28.1% in experiment [4]; 1.27% (active) in [5]; 51.1% in experiment [6]. The growth in [7] was -8.66% (active); in [8], -33.4% (active); in experiment [9], 63.4%; in [10], 20.1%.

Turning to `CN1CCN(c2ccc(C(=O)/C=C/c3cc(Br)ccc3F)cc2)CC1`, the growth in [1] is 44.8%; in experiment [2], -35.5% (active); in experiment [3], 78.9%; in experiment [4], 26.9%; in experiment [5], 38.8%; in experiment [6], 88.6%. Further, the growth in experiment [7] is 60.7%; in experiment [8] it was 2.31% (active); in experiment [9] it was 73.8%; in experiment [10], 52.1%.

As for `Cc1ccc([N+](=O)[O-])c(C(=O)Nc2ccc(-c3ccc4c(c3)NC(=O)/C4=C\c3ccc[nH]3)cc2)c1`, the growth in experiment [1] was 10.5%; in experiment [2], 28%; in experiment [3], 55.5%; in [4] it was 55.1%; in experiment [5] it was 87.4%; in experiment [6], 14.2%. The growth in [7] was -65.3% (active); in [8], 73.7%; in experiment [9], 81.4%; in experiment [10], 34.2%.

With `C=C1CCC2C3(C)COC(c4ccccc4F)OC3CCC2(C)C1C/C=C1/C(=O)OCC1O` (stereo not given), the growth in experiment [1] was -27.8% (active); in experiment [2], 12.3%; in experiment [3], -76.8% (active); in [4], -54% (active); in experiment [5] it was -68.5% (active); in [6] it was 58%. Also, the growth in experiment [7] was -36.1% (active); in [8] it was -87.5% (active); in experiment [9], -77.6% (active); in [10] it was -54.1% (active).

On to `O=C(c1ccc(O)cc1)C1[C@H](c2ccc(Br)cc2)[C@@H](c2ccccc2)NC12C(=O)Nc1ccccc12` (stereo not given in full), for which the growth in experiment [1] is 49.1%; in [2] it was 35.3%; in experiment [3], 43.6%; in experiment [4], -40.8% (active); in experiment [5] it was -16.4% (active); in [6] it was 35.5%. The growth was 29.9% in experiment [7], 41.2% in experiment [8], 75.9% in experiment [9] and 51.7% in [10].

For `CN(CCF)c1ccc(/C=C/C(=O)c2ccc(N)cc2O)cc1`, the growth was 69.6% in [1]; 51.4% in experiment [2]; 102% in experiment [3]; 95.7% in experiment [4]; 82.8% in experiment [5]; 93.7% in [6]. Further, the growth in [7] was 80.4%; in [8], 83.5%; in [9], 96.6%; in experiment [10], 107%.

Consider `O=c1oc2ccc(-c3ccc(F)cc3F)cc2c(=O)n1-c1ccc(F)c(Cl)c1`, for which the growth in experiment [1] was 12.6%; in experiment [2], 3.74% (active); in [3], -29.1% (active); in experiment [4], -27.6% (active); in experiment [5] it was -19.7% (active); in experiment [6] it was 2.31% (active). Further, the growth was -80.3% (active) in [7], -5.14% (active) in [8], -15.9% (active) in experiment [9] and 12.8% in experiment [10].

Take `O=c1cc(-c2ccccc2)oc2cc(OCCCNCc3ccccc3)cc(O)c12`: the growth in experiment [1] was 13.2%; in experiment [2], -20.1% (active); in [3], -94.3% (active); in [4] it was -43.1% (active); in [5], -56.7% (active); in [6] it was 25.2%. The growth in experiment [7] is -81.8% (active); in [8], -97.3% (active); in experiment [9] it was -69.7% (active); in [10], -76% (active).

Consider `CC(=O)Nc1ccc(-n2cnc3cc(-c4ccc(O)cc4)ccc32)cc1F`, for which the growth in [1] is 34%; in experiment [2] it was 6.14% (active); in experiment [3], 65.6%; in [4], 34.7%; in experiment [5], -0.397% (active); in experiment [6], 40.6%. The growth in experiment [7] is 2.75% (active); in experiment [8], -5.18% (active); in experiment [9] it was 59.8%; in experiment [10], 35.5%.

With `Nc1cccnc1/C=N/NC(=S)NCCNC(=O)c1ccc(-n2nc(-c3ccccc3O)nc2-c2ccccc2O)cc1`, the growth in experiment [1] was 27.9%; in experiment [2], 7.44% (active); in experiment [3] it was 14.3%; in experiment [4] it was 19.8%; in experiment [5], -10.6% (active); in experiment [6], 32.8%. For the same compound, the growth was -6.19% (active) in experiment [7], -23.2% (active) in experiment [8], 7.34% (active) in experiment [9] and -39% (active) in experiment [10].
